Most compounds without a hit are left out; they make up all but 3.2% or so of the library.
MT1-MMP txn act: MT1-MMP promoter reporter activation – cell-based, luciferase luminescence, primary screen | HT1080 MT1-MMP promoter luciferase reporter, overnight; stronger effect = higher value | activation factor at 10 µM | actives 0.16% (n = 86,000) | AID 750, 2007;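 active = activation factor of at least 2 for MT1-MMP transcription at 10 µM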
ERb SRC1 inh: inhibitors of ERβ-SRC1 coactivator interaction, primary screen, biochemical, TR-FRET, ERβ LBD, SRC-1 peptide. Estrogen receptor beta (Homo sapiens), Q92731. TR-FRET ER-beta LBD / SRC1-Cy5 peptide binding; receptor agonist-loaded with 1 µM estradiol. actives 1.3% (n = 86,000). inhibition, % at 25.6 µM;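 active = compounds whose percent inhibition of the receptor-coactivator binding signal exceeds about 50% in the single-dose screen, limit read from the data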;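 note: 0% = receptor plus peptide wells without compound and 100% = peptide-only wells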
Target sequence (Q92731 whole entry, looked up, the tested form may be a part): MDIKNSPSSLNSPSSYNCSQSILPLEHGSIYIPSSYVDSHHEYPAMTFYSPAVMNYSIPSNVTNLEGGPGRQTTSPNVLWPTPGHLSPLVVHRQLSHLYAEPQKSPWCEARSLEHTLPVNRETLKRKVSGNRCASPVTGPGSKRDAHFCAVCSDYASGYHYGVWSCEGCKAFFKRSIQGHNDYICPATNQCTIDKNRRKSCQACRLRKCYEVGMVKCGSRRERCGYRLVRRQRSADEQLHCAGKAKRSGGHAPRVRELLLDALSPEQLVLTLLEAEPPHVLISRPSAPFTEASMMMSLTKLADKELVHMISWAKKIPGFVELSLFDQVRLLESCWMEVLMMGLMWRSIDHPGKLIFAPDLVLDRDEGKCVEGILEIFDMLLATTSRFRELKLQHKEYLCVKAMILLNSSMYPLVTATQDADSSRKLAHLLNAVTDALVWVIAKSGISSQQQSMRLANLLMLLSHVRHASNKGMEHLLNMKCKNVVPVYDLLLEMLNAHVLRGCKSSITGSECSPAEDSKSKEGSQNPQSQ
ERa SRC1 inh: ERα–SRC-1 coactivator interaction inhibitors, primary screen, biochemical, TR-FRET, ERα LBD, estradiol-bound. Estrogen receptor (Homo sapiens), P03372. AID 629, 2007. TR-FRET ER-alpha LBD / SRC-1 peptide. inhibition, % at 25.6 µM. actives 1.7% (n = 86,000); in the data active = inhibition above about 50%;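 note: 0% = receptor plus peptide control and 100% = peptide only without receptor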
ERa coact pot: enhancers of ERα–SRC-1 coactivator binding, primary screen, biochemical, TR-FRET, ERα LBD, low estradiol; Estrogen receptor (Homo sapiens), P03372; TR-FRET ERalpha-LBD/SRC-Cy5 coactivator binding, 2 h; 100 = basal binding, no effect; coactivator binding (% of control), % at 25.6 µM; actives 1.3% (n = 86,000); AID 639, 2007; in the data active = activity above about 200%;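 note: binding measured in presence of low estradiol as agonist stimulus; 0% = peptide alone without receptor and 100% = receptor with peptide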
EphB4 antag: EphB4-ephrin-B2 interaction antagonists, primary screen, biochemical, TNYL-RAW peptide probe, fluorescence polarization. Ephrin type-B receptor 4 (Homo sapiens), P54760. EphB4 LBD / TNYL-RAW-Alexa532 peptide. inhibition, % at 7 µM. actives 0.15% (n = 97,000). AID 720, 2007;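 active = inhibition above the screen-wide mean inhibition plus 3 SD, cut at about 15% in these data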;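 note: 0% = DMSO wells and 100% = excess unlabeled TNYL-RAW peptide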
Candida biofilm: clotrimazole potentiators killing Candida biofilms, primary screen, with clotrimazole, Alamar Blue. actives 0.14% (n = 85,000). AID 834, 2007. C. albicans biofilm + clotrimazole. inhibition, % at 6 µM;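 active = inhibition above 20%; inactive = inhibition below 20%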;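 note: preformed 24 hr biofilms exposed to compound for 48 hr; 0% = biofilm without compound and 100% = blank killed by clotrimazole plus chlorhexidine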
Starred values were filed as active, the others as inactive; nt = not tested or not shown; [ ] = remark or other dose.

SMILES	MT1-MMP txn act	ERb SRC1 inh	ERa SRC1 inh	ERa coact pot	EphB4 antag	Candida biofilm
O=C(c1cc2ncc(Br)cn2n1)N1CCN(C(=O)c2ccco2)CC1	1	52*	61*	46	3	0
CCCOC(=O)c1ccc(NC(=O)c2cn(CC)c3nc(C)ccc3c2=O)cc1	1	44	48	275*[fluorescence artefact?]	-1	6
COc1ccc2c(=O)c3c(=O)n(Cc4ccco4)c(-c4ccco4)nc3oc2c1	1.2	60*	75*[fluorescence artefact?]	49	-2	-1
COc1ccc(NC(=O)NC(C(F)(F)F)C(F)(F)F)cc1	1.2	0	8	106	-3	-1
NS(=O)(=O)c1ccc(NC(=O)CCc2ccccc2)cc1	1.2	-11	-10	138	-2	7
CCOC(=O)c1c(C)oc2c1c(C(c1cccnc1)N1CCOCC1)c(O)c1ccccc12 (stereo not drawn)	nt	nt	nt	nt	2	nt
Nc1nc(-c2ccco2)c(-c2ccco2)s1	1.1	54*	35	63	6	6
CCC(=O)Oc1ccc(/C(CC)=C(\CC)c2ccc(OC(=O)CC)cc2)cc1	1.1	-1	-3	376*	nt	11
COc1cccc(C(=O)Nc2cccc(-c3nnc(-c4ccco4)o3)c2)c1	0.9	-1	-13	102	1	-2
O=C(O)CC(Cn1[nH]nnc1=S)c1ccccc1 (stereo not drawn)	1.1	52*	-9	108	-1	7
C=CCn1c(SC/C=C/c2ccccc2)nnc1-c1sc(N)nc1C	1.1	-10	-15	100	-3	7
O=[N+]([O-])c1cc2c(cc1/C=N/n1c(-c3ccccc3)n[nH]c1=S)OCO2	nt	nt	nt	nt	-9	nt
Cc1c2cc(O)c(=O)cc-2oc2cc(O)c(O)cc12	nt	nt	nt	nt	49*[fluorescence artefact?]	nt
Cc1cc2cc(CN3C(=O)c4ccccc4C3=O)ccc2n1C	1.1	9	-3	300*[fluorescence artefact?]	nt	-1
CCOC(=O)Cn1c(CN2CCN(c3cccc(Cl)c3)CC2)nc2c1c(=O)[nH]c(=O)n2C	1.2	71*[fluorescence artefact?]	-3	123	3	7
Cc1ccc(C)c(N2CCN(C(=O)CCCn3c(=S)[nH]c4cc5c(cc4c3=O)OCO5)CC2)c1	1	10	-1	132	1	6
COc1cccc(-c2nc(=S)c3c(n2CCCO)CCCC3)c1	1.3	1	-8	100	-1	0
CN(C)c1ccc(NC(=O)CN2C(=O)CC(c3ccccc3)=Nc3ccccc32)cc1	1.1	66*[fluorescence artefact?]	93*[fluorescence artefact?]	38	-2	3
CCCOc1ccc(-c2nnc(-c3cccs3)o2)cc1	nt	17	15	215*[fluorescence artefact?]	3	7
CCC(=O)OCCCCCCOc1ccc(C(=O)O)cc1	nt	nt	nt	nt	2	nt
CN(c1ccccc1C(=O)O)S(=O)(=O)c1ccc2c3c(cccc13)C(=O)N2	1.1	62*	57*	31	3	-2
CC1=C(C(=O)OC(C)C)C(c2ccco2)NC(=O)N1 (stereo not drawn)	0.9	55*[fluorescence artefact?]	35	56	4	3
Cc1c(C(=O)OCC(C)C)[nH]c2c1C(=O)CC(c1ccco1)C2 (stereo not drawn)	0.4	36	38	96	2	2
CCOC(=O)c1sc(NC(=O)CSc2nc3c(cc2C#N)CCCCC3)c(C#N)c1C	nt	nt	nt	nt	9	nt
CC1CCCC(C)N1C(=O)CN1C(=O)C(C)(C)Oc2ccc(C(=O)NC3CCCC3)cc21 (stereo not drawn)	1.2	-5	-5	89	0	12
SMILES	MT1-MMP txn act	ERb SRC1 inh	ERa SRC1 inh	ERa coact pot	EphB4 antag	Candida biofilm
CCOC(=O)N1CCC(NC(=O)c2cccc3c2C(=O)N(c2ccc(OC)cc2)C3)CC1	1	52*	72*[fluorescence artefact?]	57	0	3
CCn1cc(C(=O)Nc2ccc(-n3cnnn3)c(OC)c2)c(=O)c2ccc(C)nc21	1.1	-1	-46	337*[fluorescence artefact?]	0	9
Cc1oc2nc(SCC(=O)NCCCO)nc(N)c2c1C	0.9	64*	-8	101	-2	4
CCOc1cccc2cc(C(=O)Nc3cc(C)on3)c(=O)oc12	1.1	29	33	468*[fluorescence artefact?]	-6	3
CCOC(=O)/C=C1\SCC(=O)N1Cc1ccc(Br)cc1	1	-5	-6	101	3	8
O=C(NCCc1ccccc1)c1ccc([N+](=O)[O-])cc1	nt	nt	nt	nt	4	nt
COc1ccc(C(=O)NCC(c2cccnc2)N2CCN(c3ccccc3OC)CC2)cc1OC (stereo not drawn)	1.1	-8	-8	99	0	24*
O=C(C1CC(c2ccccc2O)=NO1)N1CCCCC1 (stereo not drawn)	1.8	-4	5	121	1	7
CC(C)CNC(=O)c1cccc(NC(=O)c2ccc(NC(=O)c3ccco3)cc2)c1	0.9	21	38	230*[fluorescence artefact?]	2	6
COC(=O)c1c(-c2ccncc2)csc1NC(=O)c1ccoc1C	1.4	3	8	321*	0	7
COc1ccc(C2c3cc(OC)c(OC)cc3CCN2C2CC(=O)N(c3ccccc3)C2=O)cc1OC (stereo not drawn)	1.1	-4	3	108	2	2
CCn1cc(C(=O)Nc2cccc(C(=O)OC)c2)c(=O)c2ccc(C)nc21	1.1	-3	-5	154	nt	3
CCOC(=O)C1=C(C)N(CCCCCC(=O)O)C(=O)NC1c1ccccc1OS(=O)(=O)c1ccccc1[N+](=O)[O-] (stereo not drawn)	1.3	nt	nt	nt	nt	nt
O=C(N/N=C/c1ccc(O)cc1)c1ccc(COc2cc(Cl)ccc2Cl)o1	nt	nt	nt	nt	0	nt
COC(=O)c1ccc(-c2n[nH]c(=O)c3ccccc23)cc1	1	-2	1	296*[fluorescence artefact?]	-3	8
CSc1nc(N2CCOCC2)c2c3c(sc2n1)CCC3	1.2	62*[fluorescence artefact?]	18	78	1	2
O=C(NCCCN1CCOCC1)c1cc2c(=O)[nH]c3ccccc3c2s1	1	-8	-5	224*	nt	10
Fc1ccc(CNc2nc3ccccc3n3cnnc23)cc1	nt	1	84*	306*[fluorescence artefact?]	5	5
O=C(Cc1cccs1)Nc1cccc(C(=O)Nc2ccco2)c1	1.1	-2	-1	103	-3	4
O=c1c(C(c2ccccc2)c2c(O)sc3ccccc3c2=O)c(O)sc2ccccc12	1	29	81*[fluorescence artefact?]	119	0	5
CC(=O)NC(Cc1ccccc1C)C(=O)NC1CCN(c2c3c(nc4ncnn24)CCC3)CC1 (stereo not drawn)	1.2	0	9	117	nt	4
C[C@H](CO)NC(=O)[C@H]1C[C@@H]1[C@H](NP(=O)(c1ccccc1)c1ccccc1)c1ccccc1	1	nt	nt	nt	nt	nt
C=C1CC2C=C(NC(C)=O)CC(C1)C2 (stereo not drawn)	1.1	-1	-5	129	1	4
CCOc1ccc2nc(COC(=O)c3ccco3)c(C(C)=O)[n+]([O-])c2c1	1.3	22	17	66	1	5

Screening data from PubChem.
